From PubChem BioAssay (EPA / NIEHS)
Activity calls are given as the source filed them. The calls were made as follows: active = hit-call score of the fitted dose curve at least 0.9, where 1 is the maximum; inactive = score below 0.9.

Tests used:
[1] = APR_HepG2_CellCycleArrest_24hr: Apredica 24-hour HepG2 Assay for Cell Cycle Arrest (AID 2282905); conditions: imaging, actives raise or lower the signal;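 also: cell cycle arrest scored as ratio of 2N to 4N nuclear DNA content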
In short: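 Compounds (0.39 to 200 uM, final DMSO 0.5% v/v) are applied to HepG2 cells for 24 hours; cells are then fixed, permeabilized and nuclei labeled with Hoechst 33342. Automated imaging measures DNA content, and activity is fitted in both directions against DMSO.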

[2] = APR_HepG2_NuclearSize_24hr: Apredica 24-hour HepG2 Assay for Nuclear Size (AID 2282907); conditions: high-content imaging, actives raise or lower the signal
In short: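 Nuclear size is measured by fluorescence high-content imaging of Hoechst-labelled HepG2 nuclei after 24 hr of treatment (0.39–200 uM, 0.5% DMSO). Cells are fixed in 3.7% formaldehyde before staining, and DMSO serves as the baseline for bidirectional curve fitting.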

[3] = APR_HepG2_CellLoss_24hr: Apredica 24-hour HepG2 Assay for Cell Loss (AID 2282908); conditions: high-content imaging;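 as to AC50: fit in both directions so a hit may be cell loss or gain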
In short: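 Nuclear count serves as the viability measure: treated cells are fixed, permeabilized and labelled with Hoechst 33342, and six images per well are analysed to identify valid nuclei. Doses span 0.39–200 uM, and activity in either direction is scored against DMSO.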

[4] = APR_HepG2_MicrotubuleCSK_24hr: Apredica 24-hour HepG2 Assay for Microtubule CSK Stabilty (AID 2282909); conditions: HepG2 microtubule cytoskeleton imaging, actives raise or lower the signal
In short: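 Compounds were applied to HepG2 cells for 24 hours across 0.39–200 uM in duplicate, with final DMSO at 0.5% v/v. Fixed, permeabilized cells were labeled for alpha-tubulin and nuclei, and tubulin fluorescence was quantified by imaging, fitted bidirectionally against DMSO.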

[5] = APR_HepG2_MitoticArrest_24hr: Apredica 24-hour HepG2 Assay for Mitotic Arrest (AID 2282910); conditions: high-content imaging, actives raise or lower the signal
In short: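 Treatment lasted 24 hr in the human HepG2 line at 0.39–200 uM, solvent held at 0.5% DMSO. Fixed cells were stained with Hoechst 33342 and anti-phospho-histone H3, imaged at 20x, and analysed by gain- or loss-of-signal fitting against DMSO.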

[6] = APR_HepG2_MitoMembPot_24hr: Apredica 24-hour HepG2 Assay for Mitochondrial Membrane Potential (AID 2282911); conditions: imaging, actives raise or lower the signal
In short: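 Mitochondrial membrane potential imaged via MitoTracker Red CMXRos (250 nM, 30 min pre-fixation) in fixed HepG2 cells with Hoechst nuclear identification. Ten concentrations 0.39–200 uM, 24 h treatment, 0.5% DMSO; CCCP as positive control.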

[7] = APR_HepG2_MitoMass_24hr: Apredica 24-hour HepG2 Assay for Mitochondrial Mass (AID 2282912); conditions: high-content imaging, actives raise or lower the signal
In short: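 After 24 hr of treatment at 0.39 to 200 uM, HepG2 cells take up 250 nM MitoTracker Red CMXRos for 30 min and are then fixed with 3.7% formaldehyde. Per-well images are quantified, and any change in either direction is scored against solvent.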

[8] = APR_HepG2_p53Act_24hr: Apredica 24-hour HepG2 Assay for p53 Activation (AID 2282913); conditions: high-content imaging, actives raise or lower the signal;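 also: p53 protein immunofluorescence averaged per cell in HepG2 with Hoechst nuclei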
In short: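 Fluorescence imaging of formaldehyde-fixed HepG2 cells labelled for p53 and with Hoechst, 24 h after dosing (0.39–200 uM, duplicate wells, 0.5% v/v DMSO). Signal fitted in both directions relative to DMSO.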

[9] = APR_HepG2_CellCycleArrest_72hr: Apredica 72-hour HepG2 Assay for Cell Cycle Arrest (AID 2282914); conditions: high-content imaging, actives raise or lower the signal
In short: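 Read-out: nuclear DNA content from Hoechst 33342 high-content imaging (20x, six fields/well) after 3.7% formaldehyde fixation, fitted bidirectionally against DMSO. Treatment was 72 h in HepG2, ten concentrations 0.39–200 uM, duplicate, 0.5% DMSO.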

[10] = APR_HepG2_CellLoss_72hr: Apredica 72-hour HepG2 Assay for Cell Loss (AID 2282915); conditions: high-content imaging
In short: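 HepG2 cells were exposed for 72 hr to compounds at 0.39–200 uM (ten concentrations, duplicate) in 0.5% v/v final DMSO. Nuclei were stained with Hoechst 33342 after 3.7% formaldehyde fixation, imaged at 20x, and counted; fits bidirectional versus DMSO.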

[11] = APR_HepG2_P-H2AX_72hr: Apredica 72-hour HepG2 Assay for H2AX Phosphorylation (AID 2282916); conditions: imaging, actives raise or lower the signal;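 also: phospho-histone H2A.x immunostain intensity per cell marking DNA damage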
In short: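 Human hepatoma HepG2 cells are dosed across ten concentrations (0.39 to 200 uM, 0.5% v/v DMSO) and incubated 72 hr. Phospho-histone H2A.x is then detected by antibody staining alongside c-Jun and Hoechst, and quantified by automated fluorescence imaging.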

[12] = APR_HepG2_MitoMembPot_72hr: Apredica 72-hour HepG2 Assay for Mitochondrial Membrane Potential (AID 2282917); conditions: imaging, actives raise or lower the signal
In short: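 HepG2 cells exposed 72 h to compounds at 0.39–200 uM (0.5% v/v DMSO, duplicates); MitoTracker Red CMXRos 250 nM loaded 30 min before 3.7% formaldehyde fixation, imaged by HCS fluorescence. Bidirectional fit versus DMSO.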

[13] = APR_HepG2_MitoticArrest_72hr: Apredica 72-hour HepG2 Assay for Mitotic Arrest (AID 2282918); conditions: high-content imaging, actives raise or lower the signal
In short: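 High-content imaging of fixed human HepG2 cells after 72 h compound exposure (0.39–200 uM, duplicates, 0.5% DMSO); mitotic arrest scored from phospho-histone H3 and nuclear Hoechst staining relative to DMSO.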

[14] = APR_HepG2_StressKinase_72hr: Apredica 72-hour HepG2 Assay for Stress Kinase (AID 2282921); conditions: HepG2 stress kinase (phospho-c-Jun) imaging, actives raise or lower the signal
In short: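 After a 72 h compound treatment spanning 0.39 to 200 uM, formaldehyde-fixed cells are labelled for phosphorylated c-Jun and nuclei, imaged by automated fluorescence microscopy, and activity is fitted in both directions relative to DMSO controls.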

[15] = APR_HepG2_p53Act_72hr: Apredica 72-hour HepG2 Assay for p53 Activation (AID 2282923); conditions: high-content imaging, actives raise or lower the signal;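 also: average cellular p53 protein immunofluorescence intensity in HepG2 cells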
In short: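 Imaging-based endpoint: after 72 hr compound exposure (up to 200 uM, 0.5% DMSO), fixed and permeabilized monolayers were labelled with anti-p53 antibody and imaged; signal change in either direction was fitted relative to DMSO controls.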

[16] = APR_HepG2_MitoMass_72hr: Apredica 72-hour HepG2 Assay for Mitochondrial Mass (AID 2282924); conditions: high-content imaging, actives raise or lower the signal;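 also: MitoTracker Red CMXRos stain intensity per cell imaged as mitochondrial mass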
In short: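 Steps: treat HepG2 72 hr (0.39–200 uM, duplicate wells); load MitoTracker Red CMXRos, 250 nM, 30 min; fix with 3.7% formaldehyde, permeabilise with 0.5% Triton X-100; capture images, nuclei via Hoechst 33342; fit bidirectionally against DMSO.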

[17] = APR_HepG2_NuclearSize_72hr: Apredica 72-hour HepG2 Assay for Nuclear Size (AID 2282925); conditions: high-content imaging, actives raise or lower the signal
In short: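 Compounds (0.39–200 uM, final DMSO 0.5%) were applied to HepG2 for 72 hr. Cells were then formaldehyde-fixed, permeabilized and labelled with Hoechst 33342. Nuclear diameter was quantified from six images per well.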

[18] = APR_HepG2_P-H2AX_24hr: Apredica 24-hour HepG2 Assay for H2AX Phosphorylation (AID 2282920); conditions: high-content imaging, actives raise or lower the signal
In short: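 High-content imaging of phospho-histone H2A.x immunofluorescence, nuclei counterstained with Hoechst 33342, in fixed HepG2 cells. Compounds ran 0.39–200 uM in duplicate for 24 h, final DMSO 0.5%. Signal change fitted both directions against DMSO.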

[19] = APR_HepG2_StressKinase_24hr: Apredica 24-hour HepG2 Assay for Stress Kinase (AID 2282922); conditions: HepG2 stress kinase (phospho-c-Jun) imaging, actives raise or lower the signal
In short: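 After 24 hr compound treatment (up to 200 uM, final DMSO 0.5% v/v), HepG2 cells are fixed and multiplex-labeled; phospho-c-Jun intensity is captured by high-content fluorescence imaging and analyzed relative to DMSO.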

Measured: AC50

CC(=O)N1CCN(c2ccc(OC[C@H]3CO[C@](Cn4ccnc4)(c4ccc(Cl)cc4Cl)O3)cc2)CC1
active: [3] 28.6 µM | [4] 103 µM | [6] 118 µM | [10] 23.5 µM | [11] 32.3 µM | [13] 75.9 µM | [15] 14.5 µM
not listed: [18] | [19]
inactive: all other assays above

CCN(Cc1cccnc1)C(=O)c1cccc(Cl)c1[C@]1(C)C(=O)N(Cc2ccc(OC)cc2OC)c2ccc(Cl)cc21
active: [6] 50.3 µM | [10] 14.4 µM | [11] 20.3 µM | [13] 21.8 µM
not listed: [15] | [18] | [19]
inactive: all other assays above

Oc1ccccc1
not listed: [15] | [19]
inactive: all other assays above

O=c1ccc2ccccc2o1
active: [12] 100 µM
not listed: [15]
inactive: all other assays above

CC[C@@H]1C[C@H](N(Cc2cc(C(F)(F)F)cc(C(F)(F)F)c2)C(C)=O)c2cc(C(F)(F)F)ccc2N1C(=O)OC(C)C
active: [6] 0.0358 µM
not listed: [18]
inactive: all other assays above

CCN(CC)C(=O)c1cc(S(=O)(=O)Cc2ccccc2)c(N2CCC(c3ccccc3)CC2)cc1N(CC)CCN(C)C
active: [1] 75.9 µM | [3] 5.48 µM | [4] 11.1 µM | [5] 1.59 µM | [7] 23.1 µM | [8] 18.6 µM | [9] 3.21 µM | [10] 2.54 µM | [11] 0.876 µM | [12] 1.88 µM | [13] 1.12 µM
inactive: [2] | [6] | [14] | [15] | [16] | [17]

CCCCCCCCCC(=O)O
not listed: [19]
inactive: all other assays above

COc1cc(C(=O)NC2CCN(C)CC2)ccc1Nc1ncc2c(n1)N(C1CCCC1)CC(F)(F)C(=O)N2C
inactive: all assays above

CCO[Si](CCCNC(N)=O)(OCC)OCC
not listed: [15] | [19]
inactive: all other assays above

CCCC(=O)OCCC(C)C
not listed: [18] | [19]
inactive: all other assays above

CN(C)C(=O)C1(N2CCCCC2)CCN(CC[C@@]2(c3ccc(Cl)c(Cl)c3)CN(C(=O)c3ccccc3)CCO2)CC1
inactive: [1] | [6] | [12] | [14] | [19] | [16]
active: [2] 20.9 µM | [3] 15.7 µM | [4] 65.2 µM | [5] 13.1 µM | [7] 7.74 µM | [8] 22.9 µM | [9] 67.3 µM | [10] 11.4 µM | [11] 12.3 µM | [13] 6.87 µM | [18] 19.6 µM | [17] 6.79 µM

COc1cccc([C@H](O)C2CCN(CCc3ccc(F)cc3)CC2)c1OC
active: [1] 75.2 µM | [10] 105 µM | [13] 102 µM
not listed: [18]
inactive: all other assays above

c1ccc2n[nH]nc2c1
not listed: [15]
inactive: all other assays above
